RAD52 anneal inh = RAD52 (human) annealing inhibition; P43351; recombinant RAD52 DNA annealing, FRET fluorescence; inhibition, % at 18.7 µM; actives 0.46% (n = 360,000); AID 651710;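 active = every replicate showing at least 50% inhibition; inconclusive = mean inhibition at least 50% but not in every replicate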
Target sequence (P43351 whole entry, looked up): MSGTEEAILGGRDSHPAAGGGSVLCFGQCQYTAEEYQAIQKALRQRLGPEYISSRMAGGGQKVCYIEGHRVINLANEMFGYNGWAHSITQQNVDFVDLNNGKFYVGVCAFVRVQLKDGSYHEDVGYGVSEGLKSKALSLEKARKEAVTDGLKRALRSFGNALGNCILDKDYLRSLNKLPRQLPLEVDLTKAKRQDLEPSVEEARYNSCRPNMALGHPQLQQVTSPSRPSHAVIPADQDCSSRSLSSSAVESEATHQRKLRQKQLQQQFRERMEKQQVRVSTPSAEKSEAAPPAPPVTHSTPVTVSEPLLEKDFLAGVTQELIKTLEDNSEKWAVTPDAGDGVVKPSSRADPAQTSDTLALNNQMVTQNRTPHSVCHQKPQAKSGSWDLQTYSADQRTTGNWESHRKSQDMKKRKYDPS
Glyco luc inh = blocks N-linked glycosylation in D54 reporter cells. D54 ERlucT glycosylation luciferase reporter, 24 h; percent of 100 nM tunicamycin response. reporter increase, % at 12.5 µM. actives 0.23% (n = 360,000);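 active = mean luciferase reporter signal, scaled so untreated is 0 and the glycosylation-blocking control 100, at or above a set limit in every replicate; inconclusive = mean reaches the limit but not every replicate does; inactive = mean below the limit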;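 note: luciferase carries N-glycosylation sites so blocking glycosylation raises the light; 0% = median of neutral control wells and 100% = median of 100 nM tunicamycin wells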
RAD54 branch = inhibitors of human RAD54 branch migration | Q92698 | RAD54 Holliday junction branch migration, FAM/BHQ fluorescence | inhibition, % at 10.4 µM | actives 0.14% (n = 360,000);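 active = mean normalized replicate activity at least 40 and at least half of replicates scoring 40 or more; inconclusive = only one of the two criteria met; inactive = mean below 40 and under half of replicates reaching 40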;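 note: 0% = median of neutral control wells and 100% = median of positive control wells; inhibitors cause a drop in the FAM fluorescence signal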
CASP6 VEID inh = caspase-6 (human) enzyme inhibition; P55212; purified caspase-6, Z-VEID-R110 cleavage fluorescence; inhibition, % at 12.5 µM; actives 0.53% (n = 350,000); AID 686996;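 active = mean inhibition across replicates at least about 35%, with every replicate also reaching that limit, limit read from the data; inconclusive = only one of the two criteria met; inactive = neither criterion met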;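 note: 0% = median of neutral control wells and 100% = no fluorescence left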
MLL AF4-AF9 inh = MLL-AF4/AF9 protein interaction inhibition; AlphaScreen, biotin-AF4 peptide binding to FLAG-AF9; inhibition, % at 10 µM; actives 0.47% (n = 350,000); AID 651704;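 active = every replicate reaching a set inhibition limit, whatever the replicate mean, cut at about 25% in these data; inconclusive = mean inhibition reaches that limit but some replicates miss it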;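 note: 0% = plate neutral control median and 100% = total signal loss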
AlphaScreen intf = interferes with the AlphaScreen assay signal | AC50, µM (doses to about 12 µM), for inactives: at the highest dose activity change, negative = inhibition | AlphaScreen interference counter-screen, signal luminescence | AID 720494 | actives 45% (n = 530) | shares compounds with MLL AF4-AF9 inh; cut-off not given, nearly all actives have AC50 up to about 14 µM
Active calls of the source: *; ? = inconclusive; . = no result shown; ! = not confirmed by another sample. An excerpt weighted towards active compounds, which were near 1.2% of everything screened.

SMILES	RAD52 anneal inh	Glyco luc inh	RAD54 branch	CASP6 VEID inh	MLL AF4-AF9 inh	AlphaScreen intf
C[C@@H]1CCCCO[C@@H](CN(C)C)[C@H](C)CN([C@H](C)CO)C(=O)c2cc(NS(=O)(=O)c3ccc(F)cc3)ccc2O1	-8	.	-5	-2	0	.
Cc1[nH]c2ccccc2c1N=Nc1ccccc1F	3	-2	.	7	41*	8µM*
CCCCn1c(N)c(N(CCC(C)C)C(=O)c2cccc(N3C(=O)c4ccccc4C3=O)c2)c(=O)[nH]c1=O	-11	3	10	0	1	.
CC(=O)c1cccc2c(O)c(C3=Nc4ccccc4C3=O)[nH]c12	.	11	-5	.	40*	3.5µM*
COc1cccc(-c2ccc([C@@H]3[C@H]4CN(CC5CCOCC5)CCCCN4[C@H]3CO)cc2)c1	42	.	1	0	5	.
COc1ccc(N2CCN(c3cc(C)nc4ccc(OC)cc34)CC2)cc1	-2	1	20	-2	34*	-38%
CCCCOC(=O)Cn1c(=O)n(CC(=O)OCCCC)c2ccccc21	.	-5	-3	.	.	.
Cc1ccc(Nc2nc(N)c3ccccc3n2)cc1Cl	-11	-9	9	3	8	.
COc1ccc2c3c(n(C)c2c1)[C@H](CO)N(C(=O)c1cccnc1)CC31CN(C)C1	.	.	.	.	1	.
CNC(=S)N1N=C(c2ccc(C)cc2)CC1c1ccc(N(C)C)cc1 (centres undefined)	-26	2	-5	-2	31*	-27%
CC(C)N1C(=O)/C(=C\c2nc3ccccc3c(=O)[nH]2)c2ccccc21	4	16	5	18	26*	-22%
CC1NC(=O)NC1CCCCCC(=O)Nc1ccc(F)cc1 (centres undefined)	-17	2	.	-3	93*	0.68µM*
CC1=NN(c2ccccc2)C(=O)/C1=C/C=C/c1ccc(N(C)C)cc1	3	-5	.	3	67*	-41%
O=C(CC(F)(F)F)N1C[C@@H]2[C@H](c3ccccc31)[C@@H](CO)N2C(=O)C1CCCC1	-4	.	-8	1	-2	.
Nc1ccc(N(CCO)CCO)cc1	-14	2	.	28	-3	.
C[C@H](CO)N1C[C@H](C)[C@H](CN(C)Cc2ccccc2)Oc2ccc(N(C)C)cc2CC1=O	-3	.	12	2	2	.
COc1ccccc1Nc1c2c(nc3ccc(N)cc13)CCCC2	13	7	11	1	61*	-21%
O=C(COC(=O)c1ccc([N+](=O)[O-])o1)Nc1ccc(N2CCOCC2)cc1	-8	2	2	34	2	.
Cc1ccccc1-c1ccc2c(c1)O[C@@H](CN(C)C(=O)C1CC1)[C@H](C)CN([C@H](C)CO)S2(=O)=O	11	.	-1	1	0	.
O=[N+]([O-])c1cc(/C=N/Nc2nc3ccccc3[nH]2)c(O)cc1O	-14	.	.	61*	41*	1.6µM*
O=C(N/N=C/c1cc(Cl)cc([N+](=O)[O-])c1O)c1cccc(S(=O)(=O)N2CCOCC2)c1	-12	2	3	8	36*	12µM*
CCN1/C(=C/C(C)=C/c2sc3ccccc3[n+]2CC)Sc2ccccc21	-295	-17	72*	15	66*	6.3µM*
COc1ccc(S(=O)(=O)N(C)C[C@@H]2Oc3c(NC(=O)c4ccncc4)cccc3C(=O)N([C@@H](C)CO)C[C@H]2C)cc1	-24	.	-5	0	-2	.
C[C@H](CO)N1C[C@H](C)[C@@H](CN(C)Cc2ccc(Oc3ccccc3)cc2)Oc2ccc(NC(=O)CCCN(C)C)cc2C1=O	16	.	9	-73	21	.
O=C(NC1CCCCCCC1)c1c(O)c2ccccc2[nH]c1=O	.	0	-3	.	.	.
SMILES	RAD52 anneal inh	Glyco luc inh	RAD54 branch	CASP6 VEID inh	MLL AF4-AF9 inh	AlphaScreen intf
C[C@@H]1CN([C@H](C)CO)C(=O)c2cccc(NC(=O)C3CCOCC3)c2O[C@@H]1CN(C)Cc1ccc(Oc2ccccc2)cc1	15	.	-9	-2	5	.
C[C@@H]1CCCCO[C@H](CN(C)C(=O)CCC(F)(F)F)[C@H](C)CN([C@@H](C)CO)C(=O)c2cc(NC(=O)CCCN(C)C)ccc2O1	.	.	11	.	.	.
COc1ccc(NC(=O)CN(C)C(=O)c2cccc(Oc3ccccc3)c2)cc1	-44	0	-9	0	3	.
CCN1C(=O)/C(=C\C(=O)c2cccs2)c2cc(Br)ccc21	-2	6	.	-2	37*	0%
O=[N+]([O-])c1cc(CN2CCCC2)ccc1Sc1ccc(Cl)cc1	5	-3	.	-1	34*	-32%
O=C(Cc1cccnc1)N1CC(=O)N2[C@H](C1)[C@H](c1ccc(C3=CCCC3)cc1)[C@@H]2CO	10	.	.	2	37*	-19%
COc1ccc(C(CCNCc2ccc(N(C)C)cc2)C(C)C)cc1 (centres undefined)	7	-5	.	-4	41*	11µM*
CCC(=O)NC(c1ccc(N(C)C)cc1)c1c(O)ccc2ccccc12 (centres undefined)	-8	0	-2	-2	24	-17%
Cn1cnc(S(=O)(=O)N2CC[C@@H]3[C@@H](CO)Nc4ccc(-c5ccccc5)cc4[C@@H]32)c1	-11	.	-2	0	8	.
CNC[C@H]1Oc2cc(-c3cncnc3)ccc2S(=O)(=O)N([C@H](C)CO)C[C@@H]1C	-108	.	2	0	2	.
Cc1ccc(NC(=S)N/N=C/c2ccc([N+](=O)[O-])s2)cc1	1	-16	-3	1	?	-18%
CCC1CCCCN1C(=S)NN=C(C)c1ccccn1 (centres undefined)	-86	.	.	-1	37*	7.4µM*
CCC(=O)N(C)C[C@@H]1Oc2cc(-c3ccccc3F)ccc2S(=O)(=O)N([C@@H](C)CO)C[C@H]1C	3	.	-13	2	1	.
O=C(CC1CC1)N[C@H]1CC[C@@H](CCNS(=O)(=O)c2ccc(F)cc2)O[C@@H]1CO	-10	.	1	-2	-2	.
CCN(CC)c1ccc(CNc2nc3ccccc3n2CCN2CCCCC2)cc1	-69	-9	.	-5	44*	-28%
Nc1ccc2[nH]ncc2c1	-4	3	21	28	45*	-17%
Oc1ccc(/C=C/c2cc(O)cc(O)c2)cc1	9	-13	10	6	2	.
COc1cccc(CNCCc2c[nH]c3ccccc23)c1OCc1ccccc1	26	-13	.	-6	27*	-40%
COC(=O)c1ccccc1NC1=C/C(=N\S(=O)(=O)c2ccc(C(=O)O)cc2)c2ccccc2C1=O	.	-1	-7	.	.	.
